SMILES strings stand for the structures. The whole screen tested about 390,000 compounds, of which about 17,000 (4.4%) were called active. About 8% were inconclusive and are not listed. Calls come from the whole dose curve; as a rule, active = well fitted inhibition curve with a large enough effect; inconclusive = small, poorly fitted or top-dose-only effect; inactive = no such curve, though single readings can be large or run the other way. The entries come from a sample that favours actives as a whole.
% is set by controls: 0 for no effect and ±100 for the full control effect; potency is the fitted concentration of half-maximal effect.

Chain of Lysine-specific demethylase 4A (Homo sapiens) (O75164 whole entry, looked up, the tested form may be a part): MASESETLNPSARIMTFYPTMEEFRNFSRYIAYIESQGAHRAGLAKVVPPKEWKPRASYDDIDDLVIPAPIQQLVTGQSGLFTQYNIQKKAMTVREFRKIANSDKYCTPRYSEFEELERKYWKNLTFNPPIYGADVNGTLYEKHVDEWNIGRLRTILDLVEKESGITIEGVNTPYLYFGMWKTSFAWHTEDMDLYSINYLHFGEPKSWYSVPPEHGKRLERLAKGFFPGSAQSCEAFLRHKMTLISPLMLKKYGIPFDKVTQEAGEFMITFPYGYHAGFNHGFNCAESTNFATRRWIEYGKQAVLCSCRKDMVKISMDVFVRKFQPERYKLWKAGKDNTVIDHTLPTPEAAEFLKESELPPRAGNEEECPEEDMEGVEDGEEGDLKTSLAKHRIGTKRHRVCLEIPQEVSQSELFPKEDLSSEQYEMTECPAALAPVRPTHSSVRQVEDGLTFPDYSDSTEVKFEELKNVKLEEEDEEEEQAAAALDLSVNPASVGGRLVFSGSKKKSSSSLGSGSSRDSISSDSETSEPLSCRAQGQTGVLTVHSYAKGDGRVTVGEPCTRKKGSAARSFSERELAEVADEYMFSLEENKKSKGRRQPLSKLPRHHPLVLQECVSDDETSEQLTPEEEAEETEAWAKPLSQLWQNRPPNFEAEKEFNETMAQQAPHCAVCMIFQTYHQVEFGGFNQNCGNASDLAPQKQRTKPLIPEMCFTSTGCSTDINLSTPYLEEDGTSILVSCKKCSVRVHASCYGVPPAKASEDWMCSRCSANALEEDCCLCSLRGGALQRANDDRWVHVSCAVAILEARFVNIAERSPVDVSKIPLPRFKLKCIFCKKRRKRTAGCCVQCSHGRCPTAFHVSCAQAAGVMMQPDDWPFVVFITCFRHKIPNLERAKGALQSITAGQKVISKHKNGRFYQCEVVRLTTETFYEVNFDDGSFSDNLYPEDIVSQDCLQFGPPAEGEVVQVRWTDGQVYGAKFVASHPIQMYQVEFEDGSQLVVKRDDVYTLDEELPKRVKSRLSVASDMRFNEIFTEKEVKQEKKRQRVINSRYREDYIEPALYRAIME

The test addresses Lysine-specific demethylase 4A (Homo sapiens) (UniProt O75164). In words: qHTS Assay for Inhibitors of JMJD2A-Tudor Domain. Note: nearly all actives have a fitted effect of over 50% in size. Particulars: AlphaScreen JMJD2A-Tudor / H3K4me3 peptide binding; series mostly up to 114 µM; activity change, negative = inhibition: at the top concentration. On the technique in general: Quantitative high-throughput screening tests each substance at several concentrations.
In the case of `CN(C(=O)CSc1nc2ccc(NC(=O)COc3ccccc3)cc2s1)c1ccccc1`, the “activity change, negative = inhibition” value was -15.6% (inactive). `CCc1ccccc1N(C)C(=O)C1CCCN(c2ncnc3onc(-c4ccc(F)cc4)c23)C1` (centres undefined): the “activity change, negative = inhibition” value is -0.647% (inactive). With `COc1ccc(CCC(=O)NCCc2csc(-c3ccc(Cl)cc3)n2)cc1`, the “activity change, negative = inhibition” value is -11.2% (inactive). For the compound `Cc1cc([N+](=O)[O-])c(NC2CCCCC2)c([N+](=O)[O-])c1`, the Potency was 25.1 µM (active). Consider `CCC(C)NC(=O)Cn1c(=O)n(-c2ccc(Cl)cc2)c(=O)c2c3c(sc21)CCCC3` (centres undefined), for which the “activity change, negative = inhibition” value was -4.1% (inactive). For the compound `CCCC(C(=O)OCCN(CC)CC)(c1ccccc1)c1ccccc1`, the “activity change, negative = inhibition” value is -36% (inactive). Same read-out and setting: under `Cc1nn(CC(=O)N2CCN(c3cccc(C(F)(F)F)c3)CC2)c(=O)c2cc3sccc3n12` stands -5.45% (inactive).

On to `OC(COc1ccccc1)CN1CCN(c2cccc(Cl)c2)CC1` (centres undefined), for which the “activity change, negative = inhibition” value is -26.4% (inactive). On to `COCCNC(=O)c1ccc2c(c1)N(Cc1cccc(Cl)c1)C(=O)c1ccccc1S2(=O)=O`, for which the “activity change, negative = inhibition” value is -12.5% (inactive). Turning to `C=CC1=C(C(=O)O)N2C(=O)[C@@H](NC(=O)/C(=N\OCC(=O)O)c3csc(N)n3)[C@H]2SC1`, the Potency was 20 µM (active). As to `COc1ccccc1OCc1nnc(SCC(N)=O)n1-c1ccccc1`, the “activity change, negative = inhibition” value is -10.9% (inactive).

Turning to `Cc1oc2ncnc(N3CCCCC3)c2c1C(=O)N1CCN(c2cccc(Cl)c2)CC1`, the “activity change, negative = inhibition” value was -35.6% (inactive).

Regarding `COc1ccc(-c2c(C)c3ccc(O)c(CN4CCN(C)CC4)c3oc2=O)cc1OC`, the “activity change, negative = inhibition” value was -13.6% (inactive). As to `COc1ccc(Cn2cc(C(=O)c3ccc(C)cc3)c(=O)c3cc(OC)c(OC)cc32)cc1`, the “activity change, negative = inhibition” value was -31.3% (inactive). Turning to `CCOc1ccc(NC(=O)c2ncoc2-c2ccco2)cc1`, the “activity change, negative = inhibition” value is -14.2% (inactive). Still for that read-out and setting: under `Cc1ccc2c(Cl)c(C(=O)NCCCn3ccnc3)sc2c1` stands -35.4% (inactive).

Turning to `COc1ccc(CC(=O)Nc2c(C(N)=O)oc3ccccc23)cc1`, the “activity change, negative = inhibition” value was 13.2% (inactive).

`CSc1nn(Cc2cccc(C)c2)c(N)c1S(=O)(=O)c1ccccc1`: the “activity change, negative = inhibition” value was -14.6% (inactive). In the case of `CCN1C(=O)c2ccccc2S(=O)c2ccc(C(=O)NCc3ccc(F)cc3)cc21` (centres undefined), the “activity change, negative = inhibition” value is 1.68% (inactive).

In the case of `COc1cc(C=NNC(=O)c2cccnc2)ccc1OC(=O)c1ccccc1F`, the “activity change, negative = inhibition” value is -20.1% (inactive). In the case of `O=C(CNC(=O)c1ccc2ccccc2c1)Nc1ncccc1O`, the Potency was 79.4 µM (active). As to `CCOC(=O)c1ccc(NC(=S)N2CCCC2)cc1`, the “activity change, negative = inhibition” value is -7.88% (inactive). Take `CS(=O)(=O)C1=NN2C(=N)/C(=C\c3ccc(OCCOc4ccccc4)cc3)C(=O)N=C2S1`: the Potency is 56.2 µM (active). Take `CNS(=O)(=O)c1ccc(NC(=O)C2CC(=O)N(c3ccc(Cl)cc3)C2)cc1` (centres undefined): the Potency is 56.2 µM (active). Turning to `CC(=O)NC(Cc1ccccc1)C(=O)NC1CCN(c2ncccc2[N+](=O)[O-])CC1` (centres undefined), the “activity change, negative = inhibition” value is -12.3% (inactive). The same measure, in the same setting: then `COc1cc(/C=N/NC(=S)Nc2cccnc2)cc(OC)c1O`, with -14.8% (inactive); and `COc1cc(OC)c(NC(=O)c2cnc(N3CCCC3)nc2C)cc1Cl`, with 5.63% (inactive). Consider `CCS(=O)(=O)c1nc(S(=O)(=O)c2ccc(C)cc2)c(NCc2ccc(Cl)cc2)s1`, for which the “activity change, negative = inhibition” value is -5.37% (inactive). Consider `OCc1ccc(OCCCOc2cccc3cccnc23)cc1`, for which the “activity change, negative = inhibition” value is -22% (inactive). On the same count and under the same terms, then `Cn1nc(-c2ccccc2)c(-c2ccccc2)c(C(=O)Nc2ccc(S(N)(=O)=O)cc2)c1=O`, with -18.9% (inactive). Turning to `CCC(CC)C(=O)N1CCN(c2cccc(C)c2C)CC1`, the “activity change, negative = inhibition” value is 8.94% (inactive).

For `CN(Cc1ccccc1)c1ccc(-c2nc(-c3ccccc3)no2)cc1[N+](=O)[O-]`, the “activity change, negative = inhibition” value was -8.94% (inactive). Same read-out and setting: then `CSc1nc(Nc2ccc(F)cc2)cc(-c2ccccc2)n1`, with 43.4% (inactive).

Regarding `CCOc1cccc(CC(=O)N2CCc3c([nH]c4ccccc34)C2c2ccc(OC)cc2)c1OCC` (centres undefined), the “activity change, negative = inhibition” value was -31.5% (inactive).

On to `CCCCN(C)c1nnc(NC(=O)Nc2ccc(Br)c(C)c2)s1`, for which the “activity change, negative = inhibition” value was -17.9% (inactive). As for `COc1ccc(S(=O)(=O)NCC(c2ccc(N(C)C)cc2)N2CCc3ccccc32)cc1OC` (centres undefined), the Potency is 22.4 µM (active). With `COc1ccc(C2Nc3ccc(NC(=O)COC(C)=O)cc3C(=O)N2Cc2ccccc2)cc1COc1ccc(NC(C)=O)cc1` (centres undefined), the Potency was 79.4 µM (active). Turning to `O=C(Nc1ccc(CN2CCOCC2)cc1)c1cc(Cl)ccc1Cl`, the “activity change, negative = inhibition” value was 8.97% (inactive). For `Cc1ccc(C(=O)Nc2ccc3[nH]c(=O)c(=O)[nH]c3c2)cc1`, the “activity change, negative = inhibition” value is -2.05% (inactive). Take `CCOc1ccccc1N1CCN(C(=O)c2ccc3[nH]c(C)c(C)c3c2)CC1`: the Potency is 56.2 µM (active). Regarding `CC1CCCC(NC(=O)CSc2nccn2C)C1C` (centres undefined), the “activity change, negative = inhibition” value is -21.8% (inactive). Consider `CCc1ccccc1NC(=O)c1cnn(-c2ccc(F)cc2)c1C1CCNCC1`, for which the “activity change, negative = inhibition” value is 5.18% (inactive).

For the compound `CCc1nn(CC(=O)N2CCN(c3cccc(C(F)(F)F)c3)CC2)c(=O)c2cc3occc3n12`, the “activity change, negative = inhibition” value is -7.05% (inactive).

Consider `CN(CC(=O)NCCc1ccc(F)cc1)CC(=O)Nc1ccc(F)c(F)c1F`, for which the “activity change, negative = inhibition” value was -4.83% (inactive). Regarding `Cc1csc(NC(=O)CN2CCCCCC2)n1`, the Potency was 1.58 µM (active). Regarding `O=C(Nc1ccccc1F)C(c1ccccc1)N1Cc2ccccc2C1=O` (centres undefined), the “activity change, negative = inhibition” value was -11.9% (inactive). Consider `CCCOc1ccc(NC(=O)CC2C(=O)N(c3ccccc3)C(=O)N2Cc2ccco2)cc1` (centres undefined), for which the “activity change, negative = inhibition” value is -19.7% (inactive). On the same count and under the same terms, under `CC1CC(C)CN(C/C=C/c2ccccc2[N+](=O)[O-])C1` (centres undefined) stands -24.5% (inactive).

On to `Cc1cc(C)cc(NC(=O)CSc2nc3nccnc3c(=O)n2CCc2c[nH]c3ccccc23)c1`, for which the “activity change, negative = inhibition” value is -13.2% (inactive).

`COc1ccc2nc(N3CCN(C(=O)c4ccc([N+](=O)[O-])o4)CC3)sc2c1`: the “activity change, negative = inhibition” value is -22.6% (inactive). As to `O=C(c1ccc(Cl)cc1)n1nc(-c2cccnc2)nc1NCc1ccc(F)cc1`, the “activity change, negative = inhibition” value is -2.08% (inactive). Turning to `N#Cc1nc(Nc2cccc(Cl)c2)nc(NC2CCCC2)n1`, the “activity change, negative = inhibition” value was -11.6% (inactive).

As for `COc1cccc(NC(=S)NC(=O)c2c(Cl)c(C)nn2C)c1`, the Potency was 89.1 µM (active). Consider `CCN1/C(=C/C(=S)Nc2ccccc2)Sc2ccccc21`, for which the Potency is 50.1 µM (active).

Values taken from PubChem BioAssay AID504339 (National Center for Advancing Translational Sciences (NCATS), 2011).
